# From paper PMC4081100, “A DNA-binding-site landscape and regulatory network analysis for NAC transcription factors in Arabidopsis thaliana”
# Biological target: T1, GST-ANAC092(1-176) (Arabidopsis thaliana, UniProt Q9FKA0 1-176)
# T1 sequence: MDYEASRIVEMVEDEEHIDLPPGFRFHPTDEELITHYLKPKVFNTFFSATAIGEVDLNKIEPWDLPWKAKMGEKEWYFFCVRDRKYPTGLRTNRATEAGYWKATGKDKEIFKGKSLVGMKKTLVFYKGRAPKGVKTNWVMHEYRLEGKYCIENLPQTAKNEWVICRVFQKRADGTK
# Assay: universal protein binding microarray (PBM); transcription factors of Arabidopsis thaliana; high values mean tight binding
# Details: protein: recombinant; tags: GST; chain copies: 2; dsDNA, one strand shown
# Procedure, shortened: (§1)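 Each value is a normalised enrichment score (E-score) describing binding. The GST-tagged proteins, NAC-domain, full-length or DNA-binding-domain, were induced in cells (zinc-finger proteins with zinc acetate added) and purified on glutathione–Sepharose 4B. They were applied at 200 to 500 nM final, in duplicate, to double-stranded custom all-10-mer Agilent 4 × 180K arrays, and gapped and ungapped 8-mers were scored.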
row,Sequence,binding signal [E-score]
1,CGTCAACC,0.0573
2,GGTCAAAC,0.0595
3,CAAGTCAA,0.0929
4,CAGTCAAG,0.051
5,GGCTTGAC,0.0969
6,GGGTCAAC,0.0723
7,TGACCAAA,0.0758
8,CTGACCGC,0.0725
9,GGTCAACC,0.144
10,AAAGGTCA,0.0939
11,ACTGGTCA,0.127
12,ACTTGACC,0.0892
13,GCGTGGAC,0.0916
14,CCCTTGAC,0.0597
15,GGGTCAAA,0.0694
16,CCAGTCAA,0.0755
17,AGTCCACG,0.062
18,TGGGTCAA,0.156
19,GCATTGAC,0.0797
20,AAAGTCAG,0.1
21,CTCTTGAC,0.059
22,GTTGACCA,0.131
23,CTGGTCAA,0.0676
24,AGTCAAGG,0.104

# Biological target: GST-NTL6(1-168) (Arabidopsis thaliana, UniProt Q9SCK6 1-168)
# Sequence (Q9SCK6 1-168): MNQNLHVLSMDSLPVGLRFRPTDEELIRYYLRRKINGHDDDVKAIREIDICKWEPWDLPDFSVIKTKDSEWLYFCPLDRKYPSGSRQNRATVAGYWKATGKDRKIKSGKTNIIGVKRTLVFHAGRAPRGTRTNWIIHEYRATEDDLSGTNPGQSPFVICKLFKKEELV
# Assay: as above
# Details: protein: recombinant; tags: GST; chain copies: 2; dsDNA, one strand shown
# Procedure, shortened: as §1
row,Sequence,binding signal [E-score]
1,AGGTCAGA,0.0962
2,GGTTTGAC,0.131
3,GTCAATGA,0.0646
4,CTAAGTCA,0.146
5,CCCTTGAC,0.0561
6,AGTTGACC,0.0645
7,TGACCTAA,0.0566
8,AGTCAAGA,0.0587
9,GCGAAGAC,0.12
10,AAGTCAGC,0.14
11,CTGACTTA,0.195

# Biological target: T2, GST-ANAC019 NAC domain (Arabidopsis thaliana, UniProt Q9C932 14-162)
# T2 sequence: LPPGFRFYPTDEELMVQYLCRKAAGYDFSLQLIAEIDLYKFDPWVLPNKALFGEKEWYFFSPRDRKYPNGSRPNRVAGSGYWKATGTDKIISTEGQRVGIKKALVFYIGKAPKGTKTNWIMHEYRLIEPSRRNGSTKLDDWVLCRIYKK
# Assay: as above
# Details: protein: recombinant; tags: GST; chain copies: 2; dsDNA, one strand shown
# Procedure, shortened: as §1
row,Sequence,binding signal [E-score]
1,GGTTTGAC,0.0692
2,GGTCAACC,0.0527
3,ACTTGACC,0.05
4,GCGTGGAC,0.0892
5,CCCTTGAC,0.0511
6,CCAGTCAA,0.0525
7,AGTCCACG,0.0759
8,AAAGTCAG,0.0919
9,GCGAAGAC,0.0689
10,CTCTTGAC,0.0833
11,AGTCAAGG,0.0733

# Biological target: T3, GST-ANAC055(1-171) (Arabidopsis thaliana, UniProt Q9LDY8 1-171)
# T3 sequence: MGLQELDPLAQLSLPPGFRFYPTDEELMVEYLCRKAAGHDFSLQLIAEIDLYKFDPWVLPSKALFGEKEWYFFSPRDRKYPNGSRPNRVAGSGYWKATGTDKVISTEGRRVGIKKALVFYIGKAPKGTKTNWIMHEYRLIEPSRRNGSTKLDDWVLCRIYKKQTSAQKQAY
# Assay: as above
# Details: protein: recombinant; tags: GST; chain copies: 2; dsDNA, one strand shown
# Procedure, shortened: as §1
row,Sequence,binding signal [E-score]
1,GGTTTGAC,0.162
2,AAAGGTCA,0.106
3,GCGAAGAC,0.0506

# Biological target: T4, GST-ATAF1 NAC domain (Arabidopsis thaliana, UniProt Q39013 7-158)
# T4 sequence: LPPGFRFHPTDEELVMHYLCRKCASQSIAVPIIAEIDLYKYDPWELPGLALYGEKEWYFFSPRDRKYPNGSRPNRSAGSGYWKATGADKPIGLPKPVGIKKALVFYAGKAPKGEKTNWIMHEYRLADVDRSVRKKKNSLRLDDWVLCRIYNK
# Assay: as above
# Details: protein: recombinant; tags: GST; chain copies: 2; dsDNA, one strand shown
# Procedure, shortened: as §1
row,Sequence,binding signal [E-score]
1,GGTCAAAC,0.0641
2,CAAGTCAA,0.0933
3,GGTTTGAC,0.171
4,GGTCAACC,0.0896
5,AAAGGTCA,0.137
6,GCATTGAC,0.0849
7,AAAGTCAG,0.0653
8,CTCTTGAC,0.0783

# Biological target: T5, GST-ANAC092(1-285) full length (Arabidopsis thaliana, UniProt Q9FKA0 1-285)
# T5 sequence: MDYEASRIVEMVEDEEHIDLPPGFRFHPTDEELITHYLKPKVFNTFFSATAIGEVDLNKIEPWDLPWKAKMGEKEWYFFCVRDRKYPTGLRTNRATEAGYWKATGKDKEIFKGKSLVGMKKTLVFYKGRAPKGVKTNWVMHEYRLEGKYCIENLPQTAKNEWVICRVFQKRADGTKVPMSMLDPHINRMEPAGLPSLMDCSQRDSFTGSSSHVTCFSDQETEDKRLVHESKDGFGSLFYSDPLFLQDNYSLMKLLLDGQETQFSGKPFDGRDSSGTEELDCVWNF
# Assay: as above
# Details: protein: recombinant; tags: GST; chain copies: 2; dsDNA, one strand shown
# Procedure, shortened: as §1
row,Sequence,binding signal [E-score]
1,CGTCAACC,0.0571
2,GGTCAAAC,0.0869
3,CAAGTCAA,0.234
4,GGTTTGAC,0.116
5,CAGTCAAG,0.063
6,GGGTCAAC,0.0889
7,TGACCAAA,0.126
8,GGTCAACC,0.061
9,AAAGGTCA,0.0795
10,ACTTGACC,0.0507
11,GCGTGGAC,0.19
12,TGGGTCAA,0.159
13,AGTCAAGG,0.139

# Biological target: T6, GST-NAP(1-166) (Arabidopsis thaliana, UniProt O49255 1-166)
# T6 sequence: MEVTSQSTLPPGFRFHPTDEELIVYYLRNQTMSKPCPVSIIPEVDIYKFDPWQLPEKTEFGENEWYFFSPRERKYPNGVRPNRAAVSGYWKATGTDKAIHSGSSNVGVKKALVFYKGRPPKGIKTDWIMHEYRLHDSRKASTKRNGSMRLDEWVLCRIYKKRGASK
# Assay: as above
# Details: protein: recombinant; tags: GST; chain copies: 2; dsDNA, one strand shown
# Procedure, shortened: as §1
row,Sequence,binding signal [E-score]
1,GGTTTGAC,0.0603
2,CCCTTGAC,0.067
3,GCGAAGAC,0.0548
4,CTCTTGAC,0.0978
5,AGTCAAGG,0.0507

# Biological target: T7, GST-NST2(1-184) (Arabidopsis thaliana, UniProt Q9M274 1-184)
# T7 sequence: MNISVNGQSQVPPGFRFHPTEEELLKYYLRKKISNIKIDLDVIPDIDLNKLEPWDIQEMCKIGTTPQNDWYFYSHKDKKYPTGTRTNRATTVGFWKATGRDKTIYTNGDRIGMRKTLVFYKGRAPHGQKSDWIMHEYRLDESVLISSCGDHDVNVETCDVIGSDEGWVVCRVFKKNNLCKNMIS
# Assay: as above
# Details: protein: recombinant; tags: GST; chain copies: 2; dsDNA, one strand shown
# Procedure, shortened: as §1
row,Sequence,binding signal [E-score]
1,GGTCAAAC,0.0597
2,GGTTTGAC,0.177
3,ACTTGACC,0.11
4,GGGTCAAA,0.0921
5,GCATTGAC,0.0561
6,AAAGTCAG,0.085
7,AGTCAAGG,0.0876
